In PubChem BioAssay AID2283302 (EPA ToxCast):
Records with an inconclusive call do not appear. Active and inactive are the calls of the source. The calls were made as follows: active = hit-call score of the fitted dose curve at least 0.9, where 1 is the maximum; inconclusive = response in the unintended direction; inactive = score below 0.9.

Target: rat Gamma-HydroxyButyrate Receptor (GHB), Tspan17 (gene 306771) (UniProt Q4V8E0)
Test: NVS_GPCR_rGHB: NovaScreen (NVS) G Protein-Coupled Receptor Assay for rat Gamma-HydroxyButyrate Receptor (GHB)
Description: NVS_GPCR_rGHB is a biochemical, single-readout assay that uses extracted gene-proteins from Rat forebrain in a tissue-based cell-free assay. Measurements were taken 1 hour after chemical dosing in a 48-well plate.NVS_GPCR_rGHB is one of one assay component(s) measured or calculated from the NVS_GPCR_rGHB assay. It is designed to make measurements of radioligand binding, a form of binding reporter, as detected with scintillation counting signals by Filter-based radiodetection technology.Data from the assay component NVS_GPCR_rGHB was analyzed into 1 assay endpoint. This assay endpoint, NVS_GPCR_rGHB, was analyzed in the positive analysis fitting direction relative to DMSO as the negative control and baseline of activity. Using a type of binding reporter, loss-of-signal activity can be used to understand changes in the binding as they relate to the gene Tspan17. Furthermore, this assay endpoint can be referred to as a primary readout, because the performed assay has only produced 1 assay endpoint. To generalize the intended target to other relatable targets, this assay endpoint is annotated to the gpcr intended target family, where the subfamily is metabotropic glutamate receptor.
Binding assays used specific radioligands (tritiated, iodinated) with non-radioactive competitive displacement ligands in agonist or antagonist protocols (as indicated) and various reference compounds and inhibitors to titrate specific binding to receptors and transporters. Most enzyme assays (CYPs, kinases, phosphatases, proteases, HDACs) used recombinant protein and specific substrates (fluorescence mostly, some colorimetric and radioactive) and inhibitors, followed by a biochemical separation of substrate and product. All assays for the biochemical HTS were initially run in duplicate at a single concentration (10 uM for CYP450 assays and 25 uM for all others). Assay-chemical combinations meeting a pre-defined threshold (e.g., 30% inhibition and other criteria defined below) were then run in singleton concentration-response format with maximum concentration of 20 uM for CYPs and 50 uM for all others. Each assay was run with positive and negative controls, and concurrent controls on every plate. The follow-up (secondary) screen tested active chemical-pairs in concentration series, as well as a few additional assays not tested in the primary screen, some selected negative inactives, and several cases re-run in the concentration series for confirmatory purposes.

Chain of rat Gamma-HydroxyButyrate Receptor (GHB), Tspan17 (gene 306771) (Q4V8E0 whole entry, looked up): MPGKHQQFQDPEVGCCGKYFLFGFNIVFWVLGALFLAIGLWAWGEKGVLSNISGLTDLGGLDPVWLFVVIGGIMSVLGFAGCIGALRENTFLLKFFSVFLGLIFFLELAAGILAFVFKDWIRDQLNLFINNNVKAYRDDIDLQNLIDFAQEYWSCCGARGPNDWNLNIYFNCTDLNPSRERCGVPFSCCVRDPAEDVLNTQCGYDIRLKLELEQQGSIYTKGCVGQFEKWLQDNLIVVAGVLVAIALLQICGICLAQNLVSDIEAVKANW

Structure (SMILES) | AC50 | outcome
Cc1cc(Cl)ccc1OCC(=O)O | 25 µM (active) | –
N#CSCSC#N | 19.5 µM (active) | –
CC(C1CC1)C(O)(Cn1cncn1)c1ccc(Cl)cc1 (centres undefined) | – | inactive
CCOC(=O)CC(SP(=S)(OC)OC)C(=O)OCC (centres undefined) | – | inactive
Clc1nc(Cl)nc(Nc2ccccc2Cl)n1 | 18.6 µM (active) | –
CCOP(=O)(OCC)Oc1nc(Cl)c(Cl)cc1Cl | – | inactive
COP(=S)(OC)Oc1nc(Cl)c(Cl)cc1Cl | – | inactive
CC(C)Oc1cccc(NC(=O)c2ccccc2C(F)(F)F)c1 | – | inactive
CO[C@@H]1[C@H](OC(=O)NC(=O)CCl)CC[C@]2(CO2)[C@H]1[C@@]1(C)O[C@@H]1CC=C(C)C | – | inactive
